Laboratory results: PubChem BioAssay AID602449 (Sanford-Burnham Center for Chemical Genomics, 2012)
About 5,000 (1.4%) of roughly 360,000 compounds were called active. Shown is part of a subset that was picked to be rich in actives. Values without a mark were called inactive.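 The calls were made as follows: active = inhibition of 50% or more, scaled per plate between neutral and stimulator controls; inactive = the rest.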

Assay: blockers of Ca2+-induced mitochondrial swelling – biochemical, isolated mouse mitochondria, absorbance, primary screen (AID 602449);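 also: 0% = DMSO wells given calcium and 100% = 1 mM EGTA wells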
Conditions: 30 min, at 10 µM, stronger effect = higher value

SMILES	inhibition
CCNC(=O)c1sccc1-n1cccc1	-0.7%
COc1ccc(S(=O)(=O)N2CCN(CC(=O)NCC3(N4CCOCC4)CCCCC3)CC2)cc1	0.2%
CCN(CC)CCNCC(=O)Nc1ccc(Oc2ccccc2)cc1	1.8%
O=C(NC(Nc1nc2ccc([N+](=O)[O-])cc2s1)(C(F)(F)F)C(F)(F)F)c1ccccc1	93.7% (active)
COc1ccc(NC(=O)C(CC(C)C)NC(=O)C2CCC(C)CC2)cc1 (configuration not stated)	0.1%
Cc1cc(Cl)c2oc(C(=O)NC(C)c3ccncn3)c(C)c2c1 (configuration not stated)	-0.4%
S=C(NCC1COc2ccccc2O1)Nc1ccc(Br)cc1 (configuration not stated)	91.4% (active)
CC(=O)c1c(C)[nH]c(C(=O)OCC(=O)Nc2sc3c(c2C#N)CCCC3)c1C	98.8% (active)
CCn1c(NC(=O)c2ccccc2)c(-c2cccs2)c(=O)c2ccccc21	1.4%
Cc1ccc(C(=O)NCC(=O)O)s1	-1.7%
Cn1c(Cc2cccc3ccccc23)nnc1SCC(=O)N1CCN(c2cccc(Cl)c2)CC1	-0.5%
O=C1CCCc2nn(-c3ccccc3)nc21	0.8%
COc1ccc(NC(=O)c2cc3nc(-c4ccccc4)cc(C)n3n2)cc1OC	2.1%
O=C(Cn1cnc2ccccc2c1=O)NCC1COc2ccccc2O1 (configuration not stated)	-0.6%
COc1cc(C)c(Cl)cc1S(=O)(=O)n1ccnc1	0.5%
Cc1ccc(NC(=O)CCNC(=O)c2ccc([N+](=O)[O-])cc2)cc1S(=O)(=O)N1CCOCC1	-1.6%
COc1cc(C(=O)NCC(=O)N2CC=C(c3ccccc3)CC2)cc(OC)c1OC	0%
CCN(CC)CCOC(=O)c1ccc(NC(=O)CNC(=O)c2ccccc2)cc1	-3.4%
CC(NC(=S)Nc1ccccc1)C(c1cccs1)N1CCOCC1 (configuration not stated)	0.1%
O=C(COc1ncnc2ccccc12)NC(=O)NCc1ccccc1	-0.1%
CN(C(=O)Nc1ccc(Cl)cc1)n1cnc2ccccc2c1=O	55.1% (active)
Cc1ccc(C)c(NC(=O)COC(=O)c2nn(C)c(=O)c3ccccc23)c1	1.4%
COc1ccc(/C=C/C(=O)Nc2ccc(C34CC5CC(CC(O)(C5)C3)C4)cc2)cc1OC	-0.1%
O=C(NCc1ccccc1Cl)NC(=O)c1csc([N+](=O)[O-])c1	1%
CC1(C)CC(=O)c2sc(N)nc2C1	83.2% (active)
Cc1ccc(C(=O)N2CCN(C3CCCCC3)CC2)s1	-0.6%
Nc1nnc(SCC(=O)Nc2ccc3nc(SCC(=O)Nc4ccccc4)sc3c2)s1	95.5% (active)
